Screens from PubChem BioAssay.
Shown are actives, neighbours in structure and some others; about 7.9% of the full set was active somewhere.
HT1080 IDH1KD tx: qHTS for induction of synthetic lethality in tumor cells producing 2HG: qHTS for the HT-1080-IDH1KD cell line | actives 2% (n = 360,000) | AID 686971, 2013 | Potency, µM (doses to about 46.1 µM), most hits filed as cytotoxic | HT-1080 IDH1 knockdown viability, ATP luminescence, 48 h
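IDH1KD HT-1080 cells, 750/well, RPMI + 5% FBS; compound pinned after 2 h settling; 48 h, 37 °C; CellTiter-Glo luminescence; % activity normalised to DMSO and no-cell wells; curves fitted, classed by r2 and efficacy.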
HT1080NT lethal: qHTS for induction of synthetic lethality in tumor cells producing 2HG: qHTS for the HT-1080-NT fibrosarcoma cell line | HT-1080-NT fibrosarcoma viability, CellTiter-Glo ATP luminescence, 48 h | Potency, µM (doses to about 46.1 µM), most hits filed as cytotoxic | actives 1.6% (n = 360,000) | AID 686970, 2013;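 note: NT is the 2HG producing partner of a matched IDH1 knockdown line; nearly all actives have a fitted effect of over 55% in size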
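Fibrosarcoma NT cells, 750 per well in 5% FBS RPMI, were exposed to compound for 48 hours. Viability: CellTiter-Glo luminescence.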
KB-3-1 tox: qHTS assay for MDR1-selective chemotherapeutics: Primary screen using the parental adenocarcinoma cell KB-3-1 | KB-3-1 viability, CellTiter-Glo ATP luminescence, 72 h | Potency, µM (doses to about 46.1 µM), actives largely listed as cytotoxic | actives 1.4% (n = 400,000); note: nearly all actives have a fitted effect of over 60% in size
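KB-3-1 cells, DMEM (no phenol red) + 10% FBS; compound by pin transfer, 72 h, 37 °C. Readout: CellTiter-Glo luminescence after 10 min. Data normalized, curve-fitted.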
SW480 rereplic: A quantitative high throughput screen for small molecules that induce DNA re-replication in SW480 colon adenocarcinoma cells; SW480 DNA re-replication, Hoechst DNA content imaging, 48 h; Potency, µM (series often up to 46.1 µM), most hits filed as activators; actives 1.8% (n = 340,000); AID 624297, 2012; note: nearly all actives have a fitted effect of over 55% in size
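DNA re-replication was detected as more nuclei of elevated Hoechst intensity after 48 hr exposure to compound (23 nL pinned per well of 250 cells).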
MCF10A rereplic: A quantitative high throughput screen for small molecules that induce DNA re-replication in MCF 10a normal breast cells. AID 624296, 2012. MCF 10A DNA re-replication, Hoechst nuclear intensity, 48 h. Potency, µM (series often up to 46.1 µM), most hits filed as activators. actives 2.9% (n = 350,000); note: nearly all actives have a fitted effect of over 50% in size
KB-V1 cytotox: qHTS assay for MDR1-selective chemotherapeutics: Primary screen using the drug-selected MDR subline cells KB-V1; KB-V1 MDR cells viability, CellTiter-Glo, 72 h; Potency, µM (highest dose often 46.1 µM), actives largely listed as cytotoxic; actives 3.4% (n = 400,000); note: nearly all actives have a fitted effect of over 60% in size
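KB-V1 MDR subline cells in DMEM (phenol-red free, 10% FBS) exposed to compounds in qHTS concentration series for 72 h at 37 degrees C. Viability read by CellTiter-Glo luminescence; concentration-effect curves fitted after normalization and correction.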
Each line names hits and unclear results; the compound was inactive in the other large screens. Calls come from the whole dose curve; as a rule, active = well fitted curve in the direction sought with a large enough effect; inconclusive = small, poorly fitted or top-dose-only effect, or another doubt; inactive = no such curve, though single readings can be large; an effect the other way counts as inactive or inconclusive.

COc1cc(CNC(C)(C)CO)cc(Br)c1OCc1ccc(Cl)cc1	HT1080 IDH1KD tx inconclusive, HT1080NT lethal inconclusive, KB-3-1 tox inconclusive, SW480 rereplic inconclusive, MCF10A rereplic inconclusive, KB-V1 cytotox 23µM
O=C(Nc1nc2ccccc2s1)c1ccccc1[N+](=O)[O-]	MCF10A rereplic 0.73µM
COCCn1c(SCC(=O)c2[nH]c(C)c(C(C)=O)c2C)nc2ccccc21	KB-V1 cytotox 16µM
COc1cccc(Nc2ncccc2C(=O)Nc2ccccc2)c1	SW480 rereplic inconclusive, MCF10A rereplic 23µM
CCOC(=O)N1CCN(S(=O)(=O)Cc2ccccc2)CC1	none
C=CCNC(=S)/C(=C(\[O-])c1ccc(Cl)cc1)[n+]1ccccc1	KB-V1 cytotox inconclusive
COCc1cc(C)nc(OCC(=O)N/N=C/c2ccc(O)cc2)c1C#N	SW480 rereplic 18.4µM
O=C(Nc1ccc2c(c1)OCO2)c1ccc(N2CCCC2)c([N+](=O)[O-])c1	KB-V1 cytotox 23µM
O=C(Nc1ccc2c(c1)OCO2)c1ccc(Br)c(S(=O)(=O)N2CCCC2)c1	KB-3-1 tox inconclusive, KB-V1 cytotox 5.2µM
Cc1cccc(C2=NN(c3ccccc3)[C@H](CO)[C@H]2c2ccc(Cl)cc2)c1	HT1080 IDH1KD tx inconclusive, HT1080NT lethal inconclusive, KB-3-1 tox inconclusive, SW480 rereplic 13µM, MCF10A rereplic 2.3µM, KB-V1 cytotox inconclusive
Cc1ccc(-n2nc3c(N4CCCC(C(=O)NCCc5ccccc5)C4)nnc(C)c3c2C)cc1 (stereo not given)	none (no result: HT1080 IDH1KD tx, HT1080NT lethal, SW480 rereplic, MCF10A rereplic)
CC[C@H](C)Cc1cn([C@@H](CCCN=C(NC(=O)OC(C)(C)C)NC(=O)OC(C)(C)C)C(=O)NCCCCCCCCCCC(=O)N2CCN(C(=O)OC(C)(C)C)CC2)nn1	HT1080 IDH1KD tx inconclusive, HT1080NT lethal inconclusive, KB-3-1 tox inconclusive, MCF10A rereplic inconclusive
C=CCC(NCc1ccccc1)c1ccccc1 (stereo not given)	none
O=C(CCCCCCC(=O)Nc1ccccc1)NO	KB-3-1 tox 8.2µM, SW480 rereplic 3.7µM, MCF10A rereplic 15µM, KB-V1 cytotox 1.3µM (no result: HT1080 IDH1KD tx, HT1080NT lethal)
c1ccc(C2=Nc3c(ccc4ccccc34)C(c3ccncc3)=NN2)cc1	HT1080 IDH1KD tx 21µM, HT1080NT lethal inconclusive, KB-3-1 tox inconclusive, SW480 rereplic inconclusive, KB-V1 cytotox inconclusive
Nc1nnc(CCS(=O)(=O)c2ccc(Br)cc2)s1	none
C/C(=N\NC(=O)C(C)Oc1ccc([N+](=O)[O-])cc1)c1ccccn1 (stereo not given)	HT1080 IDH1KD tx 2.2µM, HT1080NT lethal 2.2µM, KB-3-1 tox 8.2µM, SW480 rereplic 6.5µM, MCF10A rereplic 15µM, KB-V1 cytotox 5.2µM
CSc1nsc(/C=C/Nc2ccc(Cl)cc2)c1C#N	MCF10A rereplic inconclusive
CC(C)(C)C(=O)Nc1ccccc1N1CCN(c2ccc(F)cc2)CC1	MCF10A rereplic 21µM, KB-V1 cytotox inconclusive
CNC(=S)N/N=C/c1ccccc1Cl	none
COc1ccc(Nc2nc(C(=O)NCc3ccco3)cs2)cc1	KB-3-1 tox 16µM, KB-V1 cytotox 16µM
O=C1C2CCC(C(O)C2)N1Cc1ccccc1 (stereo not given)	KB-V1 cytotox inconclusive
O=C(Nc1ccc(Cl)cc1)C1CCN(C(=O)NC2CCCCC2)CC1	none
O=C(CCl)Nc1ccc(N=Nc2ccccc2)cc1	HT1080NT lethal inconclusive, SW480 rereplic 23.1µM, MCF10A rereplic inconclusive
